# In the library only some 4% were active in any assay of this set; here they are far more common.
# EBV LMP1 NFkB – reduces LMP1-driven NF-kappaB luciferase signal | 350,000 tested, 0.69% active | LMP1-induced NF-kappaB luciferase reporter cells, luminescence | inhibition, % at 12.5 µM | AID 504558; in the data active = inhibition above about 41%;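 also: 0% = neutral control wells and 100% = reference inhibitor control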
# HIF-2a inh – HIF-2a inhibition; 360,000 tested, 0.72% active; inhibition, % at 18.8 µM; 786-0 RCC cells HIF-2a reporter, luciferase luminescence, overnight;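 active = inhibition of the luminescence signal of 40% or more relative to plate controls, in a single-dose primary screen at 18.75 µM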
# TWEAK-Fn14 inh – inhibitors of TWEAK-Fn14 interaction signaling | TWEAK-stimulated Fn14 reporter cells, luciferase luminescence, 8 h | 360,000 tested, 2% active | inhibition, % at 10 µM; in the data active = inhibition above about 50%
# TROY NFkB inh – inhibitors of TROY-dependent NF-kB signaling; 360,000 tested, 0.98% active; inhibition, % at 10 µM; AID 1347056; Q293 LMP1-TROYcd NF-kB luciferase reporter, 4 h;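 active = compounds whose plate-normalised and pattern-corrected inhibition of the luciferase reporter signal at the single screening dose is 50% or more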
# TRPM1 prom inh – reduces MITF-dependent TRPM1 promoter luciferase signal; SK-MEL-5 TRPM1 promoter luciferase, 24 h; 330,000 tested, 0.83% active; inhibition, % at 12.5 µM;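 active = mean inhibition across replicates of 60% or more, whatever share of single replicates reaches that level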
# Peg3 promoter – inhibitors of Peg3 promoter; HeLa PEG-Prom luciferase reporter, luminescence, overnight; inhibition, % at 20 µM; 360,000 tested, 1.7% active; AID 588405;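 active = inhibition of at least 50% at 20 µM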
# The depositor's hits bear a star; x = not tested or not shown.
SMILES,EBV LMP1 NFkB,HIF-2a inh,TWEAK-Fn14 inh,TROY NFkB inh,TRPM1 prom inh,Peg3 promoter
CC(CNC(=S)Nc1cc(F)cc(F)c1)CSc1ccc(Cl)cc1 (stereo not given),5.1,6.6,23.5,60.8*,9.2,27.4
Cn1cccc1C(=O)N/N=C/c1c(Cl)cccc1Cl,-3.3,-263.0,-19.7,-19.1,-98.2,-281.2
COc1cccc2sc(N(CCN(C)C)C(=O)/C=C/c3cccs3)nc12,1.3,23.3,16.9,14.3,46.8,13.1
COc1ccc(/C=C2/Sc3ccc(C(=O)NCCN4CCCCCC4)cc3NC2=O)cc1,-1.3,2.9,-46.5,-16.8,95.3*,104.7*
O=C(CN1C(=O)c2ccccc2C1=O)c1ccc(F)cc1,8.0,-10.7,-2.2,2.9,-10.8,1.9
CCOC(=O)C1CCCN(S(=O)(=O)CCNC(=O)c2cccc(OC)c2)C1 (stereo not given),5.2,1.4,9.9,-4.1,5.6,4.7
O=C(NCC1CCOCC1)c1ccc(OC2CCN(Cc3ccccn3)CC2)cc1,57.6*,18.5,1.8,2.3,-9.2,8.1
CC1CCN(C2=NC(=O)/C(=C/c3cn(-c4ccccc4)nc3-c3cccc(S(=O)(=O)N(C)C)c3)S2)CC1,-2.3,-17.6,75.5*,x,-4.0,-11.8
O=C1c2ccccc2S(=O)(=O)c2cc(N3CCOCC3)ccc21,30.7,-43.6,71.1*,44.5,22.1,-3.4
CN(C)CCNC(=O)c1ccc(Sc2ccc(Br)cc2)c([N+](=O)[O-])c1,-10.9,8.8,-19.6,-18.7,-9.2,93.9*
COc1ccc(Cl)cc1CC=NNC(=O)c1cccc(C)c1O,-3.6,7.8,-8.5,-3.1,14.3,2.0
COc1cccc(C(=O)NNS(=O)(=O)c2ccccc2)c1,-1.6,-6.3,-7.8,9.7,x,3.5
CC(=O)Nc1ccc(C(=O)N/N=C/c2cc(Br)cc(Br)c2O)cc1,2.9,-1.2,-11.8,25.1,22.4,27.3
CNc1ccc2ncc(-c3ccccc3NC(C)=O)n2n1,x,10.6,-11.1,1.8,x,-4.8
Cn1cccc1C(=O)OCC(=O)Nc1ccc2c(c1)OCO2,44.2*,-35.1,-4.7,-35.2,-6.7,-27.1
CS(=O)(=O)Nc1cccc(-c2ccc3nncn3c2)c1,x,-2.1,-10.0,-25.9,x,4.8
C=CCSc1nsc(NC(=O)Nc2ccc(F)cc2)n1,32.3,-187.1,52.2*,30.7,34.6,-71.5
Nc1ccn([C@@H]2O[C@H](C(=O)N3CCCN(Cc4ccccc4F)CC3)[C@@H](O)[C@H]2O)c(=O)n1,x,12.5,-4.2,1.0,x,x
O=C1CC(c2ccc(O)c(O)c2)Oc2cc(O)cc(O)c21 (stereo not given),-2.8,-43.0,3.2,-39.5,-14.0,-19.3
CSc1cccc(NS(=O)(=O)c2ccc3c(c2)oc(=O)n3C)c1,3.7,10.8,11.4,5.6,5.3,14.0
COCCN(C(=O)COC(=O)CCC1CCCC1)c1c(N)n(Cc2ccccc2)c(=O)[nH]c1=O,0.4,3.9,2.9,-3.6,-0.7,1.8
Cc1ccc(NC(=O)CSc2ncc3ccccn23)cc1,-2.8,3.6,-0.3,-10.1,0.1,-18.9
Cc1cc(C(=O)COC(=O)c2ccc[nH]c2=O)c(C)n1-c1ccc(F)cc1,22.2,20.5,64.5*,70.2*,-34.0,3.2
COc1cccc(CN2CCC2(C)C(=O)NCCc2ccccn2)c1OC (stereo not given),x,-5.7,8.8,0.5,x,0.5
O=c1[nH]c(-c2ccccn2)nc2sc(-c3ccccc3)cc12,18.0,-160.9,100.2*,26.5,35.8,95.6*
SMILES,EBV LMP1 NFkB,HIF-2a inh,TWEAK-Fn14 inh,TROY NFkB inh,TRPM1 prom inh,Peg3 promoter
O=C(c1ccc2c(c1)[nH]c(=S)n1c3ccccc3nc21)N1CCN(c2ncccn2)CC1,0.0,-0.4,8.5,-0.5,7.0,38.5
O=C(Nc1cccc(O)c1)C(=O)Nc1ccccn1,0.7,-52.7,75.7*,38.9,0.8,-72.5
CN(c1ccccc1)S(=O)(=O)c1cccc(NC(=O)c2ccc3ncsc3c2)c1,-0.7,8.8,76.1*,62.8*,15.7,57.4*
CC(NCC(O)COCCC12CC3CC(CC(C3)C1)C2)c1ccccc1 (stereo not given),-1.3,1.8,-29.7,1.0,57.5,103.7*
CCN1CCN(C(=O)C(=O)c2cn(CC(=O)N(CC)CC)c3ccccc23)CC1,5.0,5.0,4.0,7.1,0.9,63.1*
O=C(NNC(=O)c1ccccn1)c1cccc([N+](=O)[O-])c1,6.4,-4.5,4.8,16.4,5.4,7.7
CC1C/C(=N\Nc2ccc(S(N)(=O)=O)cc2[N+](=O)[O-])CC(C)(C)C1 (stereo not given),10.3,10.9,-5.1,1.1,0.7,10.9
CCS(=O)(=O)Nc1cccc(C2=NN(S(=O)(=O)CC)C(c3cccs3)C2)c1 (stereo not given),0.9,-12.7,-7.3,-5.8,0.8,-6.3
Cc1ccc(S(=O)(=O)Nc2nc3ccccc3nc2Nc2cccc(S(=O)(=O)N3CCCC3)c2)cc1,4.7,-49.0,69.2*,54.4*,-4.4,36.7
CN(C)c1cccc(C(=O)Nc2nc3ccccc3[nH]2)c1,44.3*,-39.8,60.8*,1.6,-11.6,-55.2
OC1(Cc2cc(-c3ccccc3)no2)CCN(CCCc2ccccc2)CC1,4.7,3.1,-13.4,10.6,1.7,-1.8
COc1ccc(OCC(=O)N2CCN(c3nnc(-c4ccc(C)cc4)c4ccccc34)CC2)cc1,21.0,19.9,-2.0,58.7*,34.5,19.2
CCN1CCCC1CNC(=O)Cn1cc(C)c(=O)[nH]c1=O (stereo not given),-7.3,-4.3,2.9,-3.2,-4.4,-6.4
COC(=O)C1(NC(=O)NC2CCCCC2)CCCCC1,-4.4,16.3,-14.7,-3.0,5.6,1.8
Cc1cc(C)nc(Nc2nc(C(N)Cc3ccc(Cl)cc3)cs2)n1 (stereo not given),x,10.0,-33.5,4.5,x,91.9*
Cc1ccc(S(=O)(=O)N2CCCCC2)cc1NC(=O)CNc1ccccc1N1CCCC1=O,41.7*,3.6,12.4,2.8,-6.7,13.1
CCOC(=O)C1CCN(CC(=O)Nc2c(C(=O)OC)[nH]c3ccc(Cl)cc23)CC1,17.4,7.0,64.0*,47.5,40.1,38.0
CCCNC(=O)C(Cc1ccccc1C)NC(=O)c1ccc(C(F)(F)F)cc1 (stereo not given),8.9,4.1,5.7,-4.0,6.8,-3.7
CC(C)C[C@H](NC(=O)OC(C)(C)C)c1nnc(SCc2ccccc2)o1,-9.9,15.7,9.8,11.8,-1.8,15.0
Cc1onc(-c2c(F)cccc2Cl)c1C(=O)NCc1ccco1,2.3,13.8,-13.6,9.8,2.4,23.9
CCOC(=O)c1[nH]cnc1N=Nc1c(O)ccc2ccccc12,46.7*,-19.9,12.8,-25.0,x,46.4

# High-throughput results (PubChem)
